According to PubChem BioAssay (NCI):
The panel holds about 83,000 compounds, 20% with a hit somewhere; the sample as a whole holds those more often.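 Results are percent growth after 48 hours of single-concentration exposure. 100 means growth as in untreated cells, lower positive values show inhibition; negative values down to -100 show cell death.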 Active and inactive are the calls of the source. Rule for the calls: active = growth percent below 10; inactive = the rest.

Tests used:
Experiment in all cases: NCI-60 one-dose screen, 48 h (100 = growth as untreated, 0 = no growth, -100 = all killed)
Conditions in all cases: 10 µM unless noted
[1] = test system: NCI-H23 lung
[2] = test system: NCI-H226 lung
[3] = test system: NCI-H322M lung
[4] = test system: HOP-62 NSCLC
[5] = test system: NCI-H460 lung
[6] = test system: A549/ATCC NSCLC
[7] = test system: 786-0 renal
[8] = test system: COLO 205 colon
[9] = test system: DU-145 prostate
[10] = test system: K-562 leukemia
[11] = test system: MALME-3M melanoma
[12] = test system: MDA-MB-231 breast
[13] = test system: RXF 393 renal
[14] = test system: SF-268 CNS
[15] = test system: SF-295 CNS
[16] = test system: SF-539 CNS
[17] = test system: UACC-257 melanoma
[18] = test system: M14 melanoma
[19] = test system: HOP-92 NSCLC

Measured: growth

COc1cnc2c(c1)C(=O)c1c-2n(CCCN2CCCC2)c(=O)c2cc(Cl)ccc12
inactive: [1] 32.5% | [3] 46.6% | [4] 16.2% | [6] 25.3% | [8] 10.4% | [9] 36% | [11] 70.3% | [12] 62.4% | [13] 30% | [14] 39.2% | [15] 23% | [17] 63.6% | [18] 37.3%
active: [2] 6.56% | [5] -12.9% | [7] -73.1% | [10] -72% | [16] 4.9%

Cc1ccc([C@H]2c3[nH]c4ccccc4c3C[C@H]3C(=O)N(CCCCCCC(=O)NO)CC(=O)N23)cc1
inactive: [1] 63.8% | [2] 94.2% | [3] 55.6% | [4] 52.9% | [5] 48.7% | [7] 82.1% | [8] 47.3% | [9] 60.5% | [10] 20.2% | [11] 19.5% | [12] 44.4% | [13] 51.5% | [14] 68.6% | [15] 67.4% | [16] 52.6% | [17] 50.5% | [18] 43.6%

CCN(CC)CC(=O)Nc1c(C)cc(C(=O)NN)cc1C
inactive: [1] 94.8% | [2] 99.7% | [3] 89.1% | [4] 88.5% | [5] 105% | [6] 106% | [7] 106% | [8] 95.4% | [9] 96.8% | [10] 94.9% | [11] 73.9% | [12] 103% | [13] 110% | [14] 93.9% | [15] 105% | [16] 100% | [17] 100% | [18] 96.2%

C[N+](C)(C)CCCCCCCCCC[N+](C)(C)C
inactive: [1] 88.7% | [2] 95.6% | [3] 118% | [5] 98.2% | [19] 103% | [6] 103% | [7] 109% | [11] 93% | [12] 83.6% | [13] 101% | [14] 98.2% | [15] 113% | [16] 119% | [17] 107% | [18] 97.1%

O=C(CSc1nnc(Cc2ccccc2Nc2c(Cl)cccc2Cl)n1-c1ccccc1)N1N=C(c2ccc3ccccc3c2)CC1c1ccc(Cl)cc1 (configuration not stated)
inactive: [1] 96.2% | [2] 98.8% | [3] 90.7% | [4] 92.7% | [5] 106% | [6] 96.3% | [7] 95.9% | [8] 102% | [9] 94.3% | [10] 101% | [11] 95.4% | [12] 104% | [13] 124% | [14] 89.1% | [15] 100% | [16] 106% | [17] 117% | [18] 98.4%

COc1ccc(/C(C)=N/NC(=O)c2ccc(S(C)(=O)=O)cc2)cc1OC
inactive: [1] 104% | [2] 95.5% | [3] 96.5% | [4] 85.5% | [5] 108% | [6] 96.5% | [7] 94.2% | [8] 95.3% | [9] 95.7% | [10] 69.5% | [11] 98.1% | [12] 103% | [13] 114% | [14] 102% | [15] 98.3% | [16] 99.1% | [17] 96.3% | [18] 97.4%

COc1cc(CN(CCC(O)N2CCCC2=O)Cc2ccc3c(c2)OCO3)cc(OC)c1OC (configuration not stated)
inactive: [1] 108% | [2] 104% | [3] 90.3% | [4] 103% | [5] 106% | [6] 106% | [7] 94.1% | [8] 120% | [9] 108% | [11] 109% | [12] 110% | [13] 121% | [14] 106% | [15] 91.5% | [16] 100% | [17] 109% | [18] 95.8%

COc1cc(Nc2ncccc2/C=C/C(=O)c2cc(OC)c(OC)c(OC)c2)cc(OC)c1OC
inactive: [1] 81.7% | [2] 82.9% | [3] 102% | [4] 92.7% | [5] 79.7% | [6] 68.8% | [7] 91.7% | [8] 75.2% | [9] 80.6% | [10] 45.5% | [11] 103% | [12] 93.3% | [13] 86% | [14] 83.3% | [15] 84.2% | [16] 78.9% | [17] 67% | [18] 86.7%

COc1ccc(NC(=O)Cn2c(=O)sc3c(-c4ccc(Cl)cc4)cc(-c4ccc(Cl)cc4)nc32)cc1
inactive: [1] 91% | [2] 108% | [3] 95.1% | [4] 97.8% | [5] 102% | [6] 96.7% | [7] 88.7% | [8] 100% | [9] 96.7% | [10] 85.1% | [11] 112% | [12] 110% | [13] 110% | [14] 93.1% | [15] 95.8% | [16] 98% | [17] 115% | [18] 94.1%

O=C(Nc1ccc(Br)cc1)c1ccc(Cl)c(Cl)c1
inactive: [1] 26.2% | [2] 61.8% | [3] 42.3% | [4] 98.3% | [5] 14% | [6] 63.4% | [7] 73.1% | [8] 83.9% | [9] 34.7% | [10] 12.9% | [11] 48.5% | [12] 56% | [13] 112% | [14] 73.6% | [16] 67.5% | [17] 102% | [18] 64.5%
active: [15] 6.6%

O=c1c2cc(Cl)ccc2oc2ccc(OCCCCCN3CCCCC3)cc12
inactive: [1] 75.1% | [2] 86.7% | [3] 89.7% | [4] 88.9% | [5] 10.2% | [6] 32.3% | [7] 35.4% | [8] 10.6% | [9] 74.6% | [11] 74.9% | [12] 46.1% | [13] 60.9% | [14] 73.1% | [15] 75.5% | [16] 58.3%
active: [10] 2.44% | [17] -26.2% | [18] -67.4%

CC(C)c1ccc2c(c1)CCC1C2CCCC1(C)NCc1ccccc1 (configuration not stated)
inactive: [1] 73% | [2] 103% | [3] 32.6% | [4] 91% | [5] 71.3% | [6] 83.7% | [7] 64.7% | [9] 75% | [10] 11.1% | [12] 39.8% | [13] 51.7% | [14] 79.2% | [15] 96.7% | [16] 90%
active: [8] -35.8% | [11] -32.3% | [17] -31.2% | [18] -84.9%

CCCCCN(CCCCC)C(=O)C(CCC(=O)O)NC(=O)c1ccc(Cl)c(Cl)c1 (configuration not stated)
inactive: [1] 105% | [2] 92.6% | [3] 102% | [4] 102% | [5] 106% | [6] 85% | [7] 106% | [8] 120% | [9] 113% | [10] 115% | [11] 104% | [12] 88.1% | [13] 106% | [14] 110% | [15] 110% | [16] 113% | [17] 111% | [18] 109%

COc1ccc(-c2nc(SCCC(C)C)nc(Nc3ccc(C(=O)O)cc3)c2C#N)cc1
inactive: [1] 92.4% | [2] 91.4% | [3] 88.1% | [4] 95.7% | [5] 89.5% | [6] 67.2% | [7] 97% | [8] 104% | [9] 93.2% | [10] 67.8% | [12] 98% | [13] 90.1% | [14] 89.4% | [15] 80.5% | [16] 91.3% | [17] 95.2% | [18] 102%
active: [11] -52%

O=C(Nc1ccc(Cl)cc1)c1cc(-c2ccc(Cl)cc2)c2sc(=O)[nH]c2n1
inactive: [9] 16.5% | [14] 14.1%
active: [1] 2.31% | [2] 0.841% | [3] 6.21% | [4] -19% | [5] -5.14% | [6] 1.59% | [7] 6.31% | [8] -52.1% | [10] -12.8% | [11] -13.8% | [12] -30.9% | [13] -3.38% | [15] -12.5% | [16] 7.84% | [17] -24.9% | [18] 8.92%

COc1cccc(-c2nc3sccn3c2-c2ccnc(NCCN3CCCN(C)S3(=O)=O)n2)c1
inactive: [1] 104% | [2] 78.9% | [3] 91.4% | [4] 111% | [5] 69.5% | [6] 91.7% | [7] 73.3% | [8] 45.8% | [9] 74.2% | [11] 39.6% | [12] 84.9% | [13] 74.6% | [14] 103% | [15] 96.8% | [16] 92.5% | [17] 84.7% | [18] 29.2%

OCCN(CCO)c1ccc2ccccc2c1
inactive: [1] 101% | [2] 103% | [3] 93.6% | [4] 90.6% | [5] 107% | [6] 97.7% | [7] 111% | [8] 106% | [9] 103% | [10] 106% | [11] 102% | [12] 108% | [13] 125% | [14] 96.8% | [15] 98.9% | [16] 96.7% | [17] 110% | [18] 90.7%

CCCCCCCCCCCCCCCC1=NC(C)(C)CN1C(C)C
active: [1] 0.554% | [2] -5.35% | [4] -77.4% | [5] -53.7% | [6] -57.2% | [8] -64.6% | [9] 7.67% | [10] -50.3% | [11] -49% | [12] -62.2% | [13] -68.9% | [14] -55.2% | [15] -48.1% | [16] -79.6% | [17] -31.2% | [18] -71.4%
inactive: [3] 34.6%
